The values below come from PubChem BioAssay (NCI).

Test systems include NCI-H23 lung; NCI-H226 lung; NCI-H322M lung; HOP-62 NSCLC; NCI-H460 lung; HOP-92 NSCLC; NCI-H522 lung; A549/ATCC NSCLC; 786-0 renal; COLO 205 colon.
Holding throughout (assay): NCI-60 one-dose screen, 48 h (100 = growth as untreated, 0 = no growth, -100 = all killed)
Holding throughout (details): 10 µM unless noted

The structures appear in SMILES notation. Compounds without any hit were thinned out: in the full panel of roughly 83,000, 20% have a hit.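 Treatment: one concentration, 48 hours, 96-well format. Scoring: percent growth, with anything below 10 considered active.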 A number with no mark means an inactive call. Activity calls are given as the source filed them.

As to `CCOC(=O)COc1c(C)cc(SSc2cc(C)c(OCC(=O)OCC)c(C)c2)cc1C`, the growth with NCI-H23 lung was 103%; in the test with NCI-H226 lung, 111%; in the test with NCI-H322M lung, 105%; in the test on HOP-62 NSCLC, 109%; in the test on NCI-H460 lung it was 102%; in the test on HOP-92 NSCLC it was 76.8%. Besides, the growth was 73.8% in the test on NCI-H522 lung, 80.2% in the test with A549/ATCC NSCLC, 114% in the test on 786-0 renal and 111% with COLO 205 colon.
For `CCC(C)[C@H](NC(=O)NC(=O)NC(=O)CI)C(=O)OC` (stereo not given in full), the growth was 82.3% with NCI-H23 lung; 86.7% with NCI-H226 lung; 106% with NCI-H322M lung; 87.9% in the test on HOP-62 NSCLC; 95.6% with NCI-H460 lung; -34.4% (active) in the test on HOP-92 NSCLC. Moreover, the growth in the test on NCI-H522 lung is -86.5% (active); with A549/ATCC NSCLC, 91.9%; in the test on 786-0 renal, -50.3% (active); in the test on COLO 205 colon it was 10.8%.
As for `CCN(CC)CCSC(=O)C(O)(c1ccccc1)C1CCCC1` (stereo not given), the growth with NCI-H23 lung is 99.4%; in the test on NCI-H226 lung, 93.1%; in the test with NCI-H322M lung, 118%; in the test on HOP-62 NSCLC, 111%; in the test with NCI-H460 lung, 115%; with HOP-92 NSCLC it was 77%. Moreover, the growth with NCI-H522 lung is 86.7%; in the test on A549/ATCC NSCLC it was 85.2%; in the test with 786-0 renal it was 169%; in the test on COLO 205 colon, 144%.
Turning to `O=C(Nc1cccc(F)c1)c1cc(=O)[nH]c2cc(Br)ccc12`, the growth with NCI-H23 lung was 72.5%; with NCI-H226 lung it was 54.7%; with NCI-H322M lung, 53.8%; with HOP-62 NSCLC, 50.9%; with NCI-H460 lung, 21.9%; with HOP-92 NSCLC, 47.4%. Also, the growth with NCI-H522 lung was 23.9%; with A549/ATCC NSCLC, 40.3%; in the test with 786-0 renal it was 69.7%; in the test on COLO 205 colon it was 20.4%.
Turning to `Cc1ccc(-c2cc(O)c(-c3ccc(C)cc3C)cc2O)c(C)c1`, the growth in the test on NCI-H23 lung is 76.7%; in the test with NCI-H226 lung it was 62.9%; with NCI-H322M lung it was 106%; with HOP-62 NSCLC it was 74%; in the test with NCI-H460 lung it was 23.6%; in the test with HOP-92 NSCLC, 67.7%. The growth is 59.2% in the test on NCI-H522 lung, 51.9% in the test on A549/ATCC NSCLC, 60% in the test on 786-0 renal and 91.1% in the test with COLO 205 colon.
As to `O=C(O)CSCc1nnc2n(Cc3ccccc3)c(=O)c3c4c(sc3n12)CCCC4`, the growth in the test with NCI-H23 lung was 90.8%; with NCI-H226 lung, 87.2%; in the test on NCI-H322M lung, 101%; in the test with HOP-62 NSCLC, 139%; with NCI-H460 lung it was 111%; in the test with HOP-92 NSCLC it was 74.5%. For the same molecule, the growth is 63.7% in the test on NCI-H522 lung, 93.7% in the test on A549/ATCC NSCLC, 132% in the test with 786-0 renal and 88.2% with COLO 205 colon.
As for `COc1cc(OC)c(/C=C/C(=O)c2c(N)cc(OC)cc2OC)c(OC)c1`, the growth in the test on NCI-H23 lung was 8.81% (active); in the test with NCI-H226 lung, 75%; in the test with NCI-H322M lung, 54.4%; in the test on HOP-62 NSCLC it was 43.6%; with NCI-H460 lung it was 2.53% (active); with HOP-92 NSCLC, 26.6%. For the same molecule, the growth in the test on NCI-H522 lung was -11.8% (active); in the test with A549/ATCC NSCLC, 27.4%; in the test on 786-0 renal, 35.2%; in the test with COLO 205 colon it was -24.4% (active).
Consider `C#C[C@]1(O)CC[C@H]2[C@@H]3CC=C4c5nc(Nc6ncccn6)sc5CC[C@]4(C)[C@H]3CC[C@@]21C`, for which the growth with NCI-H23 lung is 77.8%; with NCI-H226 lung it was 68.8%; in the test with NCI-H322M lung it was 74.3%; in the test on HOP-62 NSCLC, 38.3%; with NCI-H460 lung, 31.2%; with HOP-92 NSCLC, 52.2%. The growth in the test with NCI-H522 lung is 81%; in the test on A549/ATCC NSCLC, 43.4%; in the test with 786-0 renal it was -45.2% (active); in the test on COLO 205 colon it was 92.4%.
For the molecule `C=C(C)[C@@H]1CC[C@]2(COCCCN)CC[C@]3(C)[C@H](CC[C@@H]4[C@@](C)(CCCNCCCN)[C@H](C(=C)C)CC[C@]43C)[C@@H]12`, the growth is -53.5% [100 µM] (active) with NCI-H23 lung; -41.6% [100 µM] (active) in the test with NCI-H226 lung; -76.2% [100 µM] (active) in the test with NCI-H322M lung; -47.7% [100 µM] (active) with HOP-62 NSCLC; -74.7% [100 µM] (active) with NCI-H460 lung; -69.5% [100 µM] (active) in the test with HOP-92 NSCLC. Further, the growth with NCI-H522 lung was -49.8% [100 µM] (active); in the test with A549/ATCC NSCLC it was -55.7% [100 µM] (active); in the test with 786-0 renal, -49.7% [100 µM] (active); with COLO 205 colon it was -50.3% [100 µM] (active).
Turning to `CCCCCCCCCCCCCCNC(=O)Nc1ccc(Cl)c(Cl)c1`, the growth is -0.614% (active) in the test on NCI-H23 lung; 18.5% in the test on NCI-H226 lung; 108% in the test on NCI-H322M lung; 56.6% with HOP-62 NSCLC; 86.6% in the test on NCI-H460 lung; 9.28% (active) with HOP-92 NSCLC. The growth in the test with NCI-H522 lung was -7% (active); in the test with A549/ATCC NSCLC, 77.8%; in the test on 786-0 renal, 12.3%; in the test on COLO 205 colon it was 31.7%.
For `O=C1COCCN1c1ccc(NCc2cn(Cc3ccccc3)c3ccccc23)cc1`, the growth with NCI-H23 lung is 93.7%; in the test on NCI-H226 lung it was -40.1% (active); in the test with NCI-H322M lung, 86.1%; in the test on HOP-62 NSCLC, 90.7%; with NCI-H460 lung, 31.9%; in the test with HOP-92 NSCLC it was 69.5%. The growth was 94.1% in the test on NCI-H522 lung, 81.4% with A549/ATCC NSCLC, 95.3% in the test with 786-0 renal and 28.8% with COLO 205 colon.
Take `C=C(C)[C@@H]1CC[C@]2(C(=O)NCCNCCNC(=O)OC(C)(C)C)CC[C@]3(C)[C@H](CC[C@@H]4[C@@]5(C)CCC(=O)C(C)(C)[C@@H]5CC[C@]43C)[C@@H]12`: the growth was 37.1% [100 µM] in the test with NCI-H23 lung; 44.2% [100 µM] in the test with NCI-H226 lung; 73.8% [100 µM] in the test on NCI-H322M lung; 45.4% [100 µM] in the test on HOP-62 NSCLC; 20.6% [100 µM] in the test on NCI-H460 lung; 8.07% [100 µM] (active) with HOP-92 NSCLC. In addition, the growth in the test with NCI-H522 lung was 39.9% [100 µM]; in the test with A549/ATCC NSCLC it was 32.1% [100 µM]; with 786-0 renal, 52.6% [100 µM]; with COLO 205 colon, 57.7% [100 µM].
As to `CC1(C)C(=NO)C(C)(C)C1=NO`, the growth was 111% in the test with NCI-H23 lung; 103% in the test with NCI-H226 lung; 99.6% with NCI-H322M lung; 117% in the test with HOP-62 NSCLC; 105% in the test with NCI-H460 lung; 88.7% with HOP-92 NSCLC. The growth was 94.1% in the test on NCI-H522 lung, 103% with A549/ATCC NSCLC, 110% with 786-0 renal and 116% in the test with COLO 205 colon.
